From PubChem BioAssay AID793 (The Scripps Research Institute Molecular Screening Center, 2007)
The whole screen tested about 140,000 compounds, of which about 1,400 (1%) were called active. For the sample, actives were picked, then their nearest neighbours and some compounds at random. Unmarked numbers belong to inactive results. Cut-off read from the data, not from the text of the source: active = inhibition above about 17%; inactive = the rest.

target: Neuropeptide Y receptor type 2 (Homo sapiens) (UniProt P49146); experiment: NPY-Y2 receptor antagonists, primary screen, cell-based (AID 793); conditions: NPY-Y2 expressing cells, antagonist mode; at 2.7 µM; hits give high values;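 note: 0% = vehicle with agonist challenge and 100% = reference antagonist with challenge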
Sequence (P49146 whole entry, looked up): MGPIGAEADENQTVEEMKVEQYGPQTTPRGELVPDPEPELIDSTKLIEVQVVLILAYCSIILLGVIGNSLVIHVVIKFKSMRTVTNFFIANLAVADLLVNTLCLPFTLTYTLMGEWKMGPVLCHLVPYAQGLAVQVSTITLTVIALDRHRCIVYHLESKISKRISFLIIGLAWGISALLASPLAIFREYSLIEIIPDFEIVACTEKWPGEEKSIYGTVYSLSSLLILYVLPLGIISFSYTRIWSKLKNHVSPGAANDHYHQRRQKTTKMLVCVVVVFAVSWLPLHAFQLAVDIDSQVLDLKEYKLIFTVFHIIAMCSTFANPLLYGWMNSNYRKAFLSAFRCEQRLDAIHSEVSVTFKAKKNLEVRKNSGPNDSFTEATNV

| Compound | inhibition |
| --- | --- |
| Cc1ccc(-n2nc3c(c2NC(=O)CCC2CCCCC2)CS(=O)C3)cc1 (centres undefined) | 6.05% |
| Cc1nc(Cl)c2oc3ccccc3c2n1 | 4.04% |
| CCOC(=O)c1ccc(N/C(=N/S(=O)(=O)c2ccccc2)c2ccccc2)cc1 | 0.02% |
| CC(=O)Oc1ccc2c(C)c(CC(C)O)c(=O)oc2c1 (centres undefined) | 2.41% |
| COc1ccc2[nH]c3c(=O)n(Cc4ccco4)cnc3c2c1 | 3.41% |
| O=C(CCN1C(=O)c2ccccc2C1=O)NNC(=O)c1ccc(Cl)cc1Cl | 0.71% |
| COc1ccc(Cl)cc1NC(=O)COC(=O)C(CC(C)C)N1C(=O)C2CC=CCC2C1=O (centres undefined) | 3.69% |
| O=C1CCCC(O)=C1C=NCCc1ccccc1 | 1.66% |
| O=C1OC(/C=C/c2ccccc2)=NC/1=C/c1ccco1 | 0.56% |
| CCOC(=O)Cc1csc(SCC(=O)NC(C)C23CC4CC(CC(C4)C2)C3)n1 (centres undefined) | 5.04% |
| COc1ccc(NC(C(=O)Nc2cccc(C(C)=O)c2)c2ccccc2)cc1 (centres undefined) | -1.54% |
| O=C(CN1C(=O)NC2(CCCCC2)C1=O)NCCC1=CCCCC1 | 0.27% |
| CCn1cc(CNC(=O)c2cc([N+](=O)[O-])c(C)c([N+](=O)[O-])c2)cn1 | 2.2% |
| Cc1ccc(S(=O)(=O)c2ccc(Cl)cc2)cc1S(=O)(=O)NC(C(=O)O)C(C)C (centres undefined) | -0.6% |
| CCC(=O)Nc1nc2ccccc2n1Cc1ccccc1C | 3.41% |
| Cc1cc(C)nc(NC(=O)c2cccc([N+](=O)[O-])c2)c1 | 2.05% |
| COC(=O)c1ccc(CSc2nc3cc(Cl)ccc3o2)cc1 | 21.5% (active) |
| COc1ccc(/C=N/NC(=O)c2ccccc2)cc1OS(=O)(=O)c1ccccc1 | 0.26% |
| COc1ccc(/C=N/N=C/c2c[nH]c(=O)c(C#N)c2Nc2ccccc2)cc1 | 3.81% |
| COc1ccc(NC(=O)/C(Cl)=C(/Cl)S(=O)Cc2ccc(C)cc2)cn1 (centres undefined) | 52% (active) |
| C=CCNC(=O)CCCOc1cccc(C)c1 | 1.38% |
| N#Cc1c(N)nc2c3c(sc(=N)c2c1N)NC(=O)CC3c1ccccc1Cl (centres undefined) | 1.65% |
| CCc1cccc(NC(=O)CCC(=O)O)c1 | 1.58% |
| Cc1ccc(S(=O)(=O)NNC(=O)Nc2cccc3ccccc23)cc1 | 1.93% |

| Compound | inhibition |
| --- | --- |
| COC(=O)C1NN=C(C(=O)c2ccc(Br)cc2)C1c1cccc(Br)c1 (centres undefined) | 0.05% |
| COc1cccc(NC(=O)Cc2ccc(C)cc2)c1 | 3.66% |
| CCOc1ccc(S(=O)(=O)N/N=C(\C)c2ccc(Cl)c(Cl)c2Cl)cc1 | 17.4% (active) |
| Cn1c(=O)c2c(nc(SCC(=O)Nc3ccccc3N3CCCCC3)n2C)n(C)c1=O | 3.41% |
| Cc1cc(Oc2ccc(Cl)cc2)nc(SCC(=O)c2ccccc2)n1 | 48.6% (active) |
| CCC1S/C(=N/N=C/c2ccco2)NC1=O (centres undefined) | 2.82% |
| CC1CN(S(=O)(=O)c2ccc(C(=O)Nc3sccc3C(N)=O)cc2)CC(C)O1 (centres undefined) | -0.61% |
| Cc1cccc(NC(=O)/C=C/c2ccc3c(c2)OCO3)n1 | 3.73% |
| O=C(Nc1ccccc1N1CCN(c2ccccc2)CC1)c1cccc(F)c1 | 19.2% (active) |
| COc1ccc2c(c1)C(C)=CC(C)(C)N2C(=O)CNCc1ccc2c(c1)OCO2 | 26.6% (active) |
| COc1cc(Cl)c(C)cc1NC(=O)[C@@H]1CCCN1C(=O)c1cccs1 | 6.63% |
| CCCc1[nH]nc2c1C(C1CC=CCC1)C(C#N)=C(N)O2 (centres undefined) | 2.32% |
| CCCCOC(=O)Nc1sc2nc(C)cc(C)c2c1-n1cccc1 | 4.45% |
| COCCn1c(-c2ccc(OC)c(OC)c2)nc2ccccc21 | 1.52% |
| N#Cc1ccc(N2Cc3ccccc3/C2=N/C(=O)Nc2ccc(Cl)cc2)cc1 | 108% (active) |
| COc1ccc(-c2oc3ncn(Cc4ccco4)c(=N)c3c2-c2ccc(OC)cc2)cc1 | 18.1% (active) |
| COc1ccc(S(=O)(=O)NC(C)C)cc1C(=O)NC1CCCCC1 | 5.96% |
| O=C(Nc1cccc(S(=O)(=O)N2CCCCC2)c1)c1ccc2c(c1)OCO2 | 3.64% |
| COc1ccc(/C(N)=N/OC(=O)CCCc2ccccc2)cc1 | 22.3% (active) |
| Cc1ccc(NC(=O)CN2CCC3(O)CCCCC3C2c2ccc3c(c2)OCO3)c(C)c1 (centres undefined) | 21.3% (active) |
| CN(C)CCCO/N=C(\c1ccccc1)c1ccncc1 | 0.64% |
| Cc1cc(C)c2c(-n3cccc3)c(NC(=O)OCc3ccccc3)sc2n1 | 24.7% (active) |
| O=C(CN1C(=O)NC2(CCCCCC2)C1=O)NCc1cccs1 | -3.2% |
| CCn1nc(C)c(/C=N/NC(=O)Cc2ccc(Cl)cc2)c1C | 2.23% |

| Compound | inhibition |
| --- | --- |
| NC(=O)CC[C@@H]1NC(=O)[C@H](CO)NC(=O)c2cc([N+](=O)[O-])cc(I)c2NCC[C@@H](C(N)=O)NC1=O | 0.11% |
| N#Cc1ccc(C(c2nnnn2CCc2ccccc2)N2CCCCCC2)cc1 (centres undefined) | 17.9% (active) |
| CCN1CCN(c2ccc([N+](=O)[O-])cc2C(=O)c2ccc(Cl)cc2)CC1 | 22.2% (active) |
| COC(=O)Nc1sc2nc(C)cc(C)c2c1-n1cccc1 | 2.27% |
| CCOc1ccc(NC(=S)NC(=O)/C=C/c2ccc(OC)cc2)c([N+](=O)[O-])c1 | 0.55% |
| O=C(NCCOc1ccccc1)c1ccccc1 | 0.21% |
| CCOc1cccc(SCc2noc(C(=O)NC(C)C)c2C(=O)O)c1 | 6.09% |
| CCCc1[nH]nc2c1C(c1c(C)nn(-c3ccccc3)c1Cl)C(C#N)=C(N)O2 (centres undefined) | 0.27% |
| COc1ccc(CCNC(=O)CSc2nc(-c3ccc(OC)c(OC)c3)ccc2C#N)cc1 | 4.73% |
| COc1cccc2c(O)cc(=O)n(C)c12 | 1.18% |
| NC(=O)CC[C@@H]1NC(=O)[C@@H]2CCCN2C(=O)c2cc([N+](=O)[O-])cc(F)c2NCCC[C@@H](C(N)=O)NC1=O | -1.38% |
| CCOC(=O)/C(C#N)=C/c1ccc(N2CCN(Cc3ccccc3)CC2)cc1 | 5.28% |
| O=C(Nc1c2c(nn1-c1ccc(F)cc1)CS(=O)C2)C12CC3CC(CC(C3)C1)C2 (centres undefined) | 2.38% |
| O=C(Nc1nnc(C2COc3ccccc3O2)o1)c1ccc(F)cc1 (centres undefined) | 7.93% |
| CN(C)S(=O)(=O)c1cc(NC(=O)CN2C(=O)NC3(CCCc4ccccc43)C2=O)ccc1Cl (centres undefined) | -4.1% |
| Cc1nn(CC(=O)Nc2ccc(N(C)C)cc2)c(C)c1[N+](=O)[O-] | -0.15% |
| Cc1[nH]c2ccccc2c1C(=O)COC(=O)c1c(-c2ccccc2)noc1C | -0.4% |
| O=C1CC(c2ccccc2)CC(O)=C1C=NCCN1CCOCC1 (centres undefined) | 0.58% |
| CCOC(=O)COc1ccc([N+](=O)[O-])cc1 | 1.59% |
| COc1ccc(CCNC(=O)CSc2nnc(-c3cccc(F)c3)o2)cc1OC | -1.35% |
| Cc1cccc2cc(CN(Cc3ccc4c(c3)OCO4)Cc3nnnn3C3CCCC3)c(=O)[nH]c12 | -0.14% |
| Cc1ccccc1C(=O)NNC(=O)CN1C(=O)c2ccccc2C1=O | 4.26% |
| O=C(CC1CCCCC1)Nc1c2c(nn1-c1ccc(F)cc1)CS(=O)(=O)C2 | 21.6% (active) |
| CCCc1cc(=O)[nH]c(SCc2cc(=O)oc3c(C)c(C)ccc23)n1 | 6.69% |

| Compound | inhibition |
| --- | --- |
| CN(C)Cc1ccc(F)cc1Sc1cc(Cl)ccc1Cl | 20.2% (active) |
| CCOc1ccc(NC(=O)CSc2nc3ccccc3c(=O)n2Cc2cccs2)cc1 | 1.51% |
| CCCOC(=O)c1ccc(N2C(=O)c3ccccc3C2=O)cc1 | -1.24% |
| OCC(CO)(CO)NCc1ccc(-c2ccccc2)cc1 | 4.54% |
| C/C(=N\NS(=O)(=O)c1ccc(Br)cc1)c1cccs1 | 3.39% |
| CC(C)(C)NC(=O)NC(=O)COC(=O)Cn1c(C(F)(F)F)nc2ccccc21 | 6.71% |
| CCN1CCN(c2c(Cl)cccc2NC(=O)c2ccc(Br)o2)CC1 | 31.1% (active) |
| Cc1ccc(C)c2[nH]c(=O)c(CCNC(=O)c3cccs3)cc12 | 2.37% |
| CCc1nc(Nc2ccc3nccnc3c2)c2oc3ccccc3c2n1 | -2.05% |
| Cc1nccn1CC(=O)N/N=C/c1ccc(O)c(O)c1 | 0.1% |
| COc1ccc(C)c(Cn2c(-c3nonc3N)nc3ccccc32)c1 | 17.5% (active) |
| COc1ccc(/C=C(/CC(=O)Nc2ccc(C)cc2)c2nc3ccccc3s2)cc1 | 3.93% |
| O=C(CNC(c1ccccc1)c1ccccc1)Nc1ccc(F)cc1 | 7.16% |
| CCCOc1ccc(C(=O)C(CCC(CNCC)C(=O)c2ccc(OCCC)cc2)CNCC)cc1 (centres undefined) | 30.9% (active) |
| CCOC(=O)NCc1ccc2c(c1)OCO2 | 4.28% |
| CCC/C=C(\CCC)C(NC(=O)Cc1ccccc1)c1ccc(C(=O)OC)cc1 (centres undefined) | 20.7% (active) |
| COc1cc2c3c(c1)/C(=C1/SC(=S)NC1=O)C(=O)N3C(C)(C)C=C2C | -1.35% |
| CC1CCN(C(=O)c2ccc(S(=O)(=O)Cc3cc(F)ccc3F)c([N+](=O)[O-])c2)CC1 | -1.09% |
| N=c1c2c(-c3ccccc3)c(-c3ccccc3)oc2ncn1Cc1ccco1 | 20.1% (active) |
| Cc1cc2c(c(=O)n1C)C(C(C)C)C(C#N)=C(N)O2 (centres undefined) | -0.27% |
| OCCCN1c2ccccc2Nc2nnc(-c3ccccc3)cc21 | 3.77% |
| CCCCC(O)(CCCC)C(=O)NN(C(=O)CCl)c1ccccc1 | 21.9% (active) |
